Abeta rescue: A-beta toxicity reversal in yeast. 410,000 tested, 0.063% active. yeast expressing A-beta42, growth rescue, OD600, 48 h; response scale: 0% DMSO, 100% iron-clioquinol control. Potency, µM (top dose mostly 46.1 µM), most hits filed as activators. AID 1347071; further: nearly all actives have a fitted effect of over 55% in size
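Yeast A-beta toxicity model in growth medium with pinned compounds, 48 h at 30 C; growth read as absorbance at 600 nm. Normalized to FeCl3/clioquinol equimolar mix (positive) and DMSO (negative).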
aSyn yeast inh: rescues yeast growth from alpha-synuclein toxicity. 370,000 tested, 0.14% active. Potency, µM (series often up to 46.1 µM), inactives show at the highest dose growth rescue (activation), most hits filed as activators. Yeast expressing alpha-synuclein, growth rescue, BacTiter-Glo, 24 h; further: % of control where 0% means no effect; nearly all actives have a fitted effect of over 65% in size
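Screening used galactose-induced yeast with toxic alpha-synuclein levels, exposed to compound for 24 hr at 30 deg C. Cell growth, read with BacTiter-Glo luminescence, gave the measured signal.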
FUS suppressor: suppressors of FUS proteinopathy in yeast | 390,000 tested, 0.24% active | AID 1347120 | Potency, µM (top dose mostly 76.6 µM), hits mostly activators | S. cerevisiae FUS-expressing, growth rescue, OD600, 24 h;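 further: plate controls were DMSO vehicle for no effect and reference control for full effect; nearly all actives have a fitted effect of over 55% in size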
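FUS-expressing yeast, raffinose-pregrown, induced in 2% galactose minimal medium at OD 0.005; compounds in a dilution series, 24hr at 30C. Growth restoration read as absorbance at 600 nm. CP55940 positive control, DMSO negative.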
TDP-43 yeast inh: rescues yeast growth from TDP-43 toxicity; TDP-43 expressing yeast growth rescue, BacTiter-Glo, 24 h; Potency, µM (top dose mostly 46.1 µM), without a hit: top-dose growth rescue (activation), usual class: activators; 410,000 tested, 1.8% active; AID 652104; further: % of control where 0% means no effect; nearly all actives have a fitted effect of over 50% in size
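In this qHTS, compounds that restore growth of yeast expressing TDP-43 appear as activators. Cells (OD600=0.02, galactose medium, raffinose-pregrown) are incubated with compound 24 hr at 30 deg C and growth is quantified by BacTiter-Glo.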
Starred values were filed as active, the others as inactive; i = inactive; u = inconclusive; x = no result given; [ ] = another dose, or the depositor's remark. Most compounds without a hit are left out; they make up all but 2.1% or so of the library. The call rests on the fitted dose curve; in most records, active means well fitted curve in the direction sought with a large enough effect; inconclusive means small, poorly fitted or top-dose-only effect, or another doubt; inactive means no such curve, though single readings can be large; an effect the other way counts as inactive or inconclusive. Potency means the concentration at half of the fitted maximal effect.

SMILES	Abeta rescue	aSyn yeast inh	FUS suppressor	TDP-43 yeast inh
CC1C2CCC(C2)C1OC(=O)c1ccccc1C(=O)O (stereo not drawn)	i	13%	i	5%
NC(=O)N/N=C/c1ccc([N+](=O)[O-])o1	i	6%	i	13%
COc1cccc(C=C(C(C)=O)C(=O)c2ccccc2)c1	i	u	i	11µM*
CCCn1c(SCC(=O)c2ccc3c(c2)NC(=O)CO3)nc2ccccc21	i	-1%	i	14µM*
Cn1c(C(=O)O)cc2cc(Oc3ccccc3)ccc21	i	-19%	i	22µM*
COc1cccc(N2CCN(C(=O)CSc3nc4ncccc4[nH]3)CC2)c1	x	x	i	x
C[C@H](CO)N1C[C@H](C)[C@@H](CN(C)S(=O)(=O)c2ccc(Cl)cc2)Oc2ccc(NS(=O)(=O)c3ccccc3)cc2CC1=O	i	0%	10µM*	-17%
O=C(Nc1nnc(-c2ccc(F)cc2)o1)c1cc(Cl)sc1Cl	i	u	x	u
O=C(CN1CCN(Cc2ccc(Cl)cc2)CC1)N1CCc2ccccc21	i	2%	i	2%
C/C(=N\NC(=S)NCc1ccccc1)c1ccco1	11µM*	-12%	i	u
COc1ccc(CC(=O)NC(C)c2nnc(SCC(=O)Nc3cc(C)ccc3OC)n2C)cc1 (stereo not drawn)	i	-5%	i	2%[9.22 µM]
c1ccc2c(Nc3nc(-c4ccncc4)nc4ccccc34)cccc2c1	i	5%	i	2%
COc1ccccc1Nc1nc(-c2cccc([N+](=O)[O-])c2)cs1	i	-20%	i	22µM*
CC(=O)c1c(C)[nH]c(C(=O)OCc2c(F)cccc2Cl)c1C	i	-1%	i	9%[9.22 µM]
Cc1snc(SCC(=O)c2ccc([N+](=O)[O-])cc2)c1C#N	i	2%	i	22µM*
O=C(O)CC1CCC(=C(Cl)Cl)C1 (stereo not drawn)	i	11µM*	i	-8%
COc1ccc(OC)c(-c2csc(NC(=O)Cc3ccccc3)n2)c1	i	-6%	i	u
CC(NC(C)c1ccccc1Cl)C(=O)Nc1cccc(S(=O)(=O)N2CCCCC2)c1 (stereo not drawn)	i	2%	i	4%
CC(=O)c1cccc(NC(=O)c2nc(-c3ccccc3)n(-c3ccccc3)n2)c1	i	x	i	0%
S=C1SCN(Cc2cccs2)CN1Cc1cccs1	i	15%	i	11µM*
O=C(Nc1cc(C(F)(F)F)ccc1-n1cncn1)c1ccc(-c2ccccc2)cc1	i	-5%	i	14µM*
COc1ccc(/C=C2\C(=O)ON=C2c2ccccc2)cc1	i	14%	i	u
CC1(C(=O)NCc2ccc(F)c(F)c2)Cc2c(-c3ccccc3)ccnc2O1 (stereo not drawn)	i	9%	i	35µM*
CCCCCOc1ccc(C(=O)NCC2(c3ccccc3)CCOCC2)cc1	i	3%	u	-10%
Cc1nc2c(=O)[nH]c(=S)[nH]c2[nH]c1=O	i	-9%	i	-2%
SMILES	Abeta rescue	aSyn yeast inh	FUS suppressor	TDP-43 yeast inh
CCCn1c(NC(=O)c2ccccc2Br)nc2ccccc21	i	10%	i	16µM*
C[C@H](CO)N1C[C@H](C)[C@@H](CN(C)C(=O)Nc2ccc(C(F)(F)F)cc2)Oc2c(NC(=O)C3CCCCC3)cccc2C1=O	i	-11%	u	u
CC(C)(C)Cc1c(-c2cccc(Cl)c2)nc2ccc(Cl)cn12	i	-14%	i	0%
Cn1c(=O)c2c(ncn2CCOc2cccc(Br)c2)n(C)c1=O	i	27%	i	14µM*
COC(=O)[C@]12C[C@H](CC(=O)N3CCN(C(=O)C4CC4)CC3)C(=O)N(Cc3ccco3)C1=C[C@H](C(C)C)O[C@@H]2C1CC1	x	x	i	x
CC(=O)c1ccc(N2CCC(c3cc(-c4ccc(Cl)cc4)n[nH]3)CC2)c([N+](=O)[O-])c1	i	4%	i	16µM*
COC(=O)C1=C(C(=O)OC)C(c2cc(Cl)ccc2O)c2sc(=O)[nH]c2S1 (stereo not drawn)	i	14µM*	i	-14%
Cc1cc(NC(=O)c2ccccc2-c2ccccc2)ccc1Br	13µM*	-13%	i	0%
COc1ccc(Cl)cc1NC(=O)CN(C)CC(=O)Nc1ccc(Br)cc1	i	5%	i	22µM*
CCCCNC(=O)CCCn1c(=O)c2ccccc2n(Cc2ccccc2C)c1=O	i	x	i	27%
CCCS(=O)(=O)NC(=O)C1(C)CCN(C(=O)c2cc(F)ccc2C)C1 (stereo not drawn)	i	0%	i	11%
COc1cccc(-c2nnc(-c3ccc(C)o3)o2)c1	i	-8%	i	21%
CCCn1c(NC(=O)c2ccc(Br)cc2)nc2ccccc21	i	2%	i	-6%
O=C(Nc1ccccc1)N1CCN(c2ccc(F)cc2)CC1	i	0%	i	6%
COc1cc(C#Cc2c(-c3cncn3C)n(C)c3ccc(-c4ccc5cc[nH]c5c4)cc23)cc(OC)c1	i	0%	u	20µM*
CCNc1nc(NCC)n2c(SC(C(=O)Nc3cc(C)ccc3C)c3ccccc3)nnc2n1 (stereo not drawn)	i	-4%	32µM*	-8%
COc1ccc(S(=O)(=O)c2cc3cc(C(C)(C)C)cc(O)c3oc2=O)cc1	i	x	40µM*	-17%
CC(=O)c1cnc(SCc2ccc(Cl)cc2)nc1C	i	22%	i	u
O=[N+]([O-])c1ccc(Nc2ccccc2F)nc1	i	-1%	i	18µM*
COc1ccc(C(=O)N/N=C/C(Br)=C/c2ccccc2)cc1	i	-12%	i	2%
CC(C)Oc1ccc(C(=O)OCC(=O)NC(=O)NC2CCCC2)cc1	u	17%	i	20µM*
CCOC(=O)Nc1csnn1	i	-7%	i	-14%
CCCCN(C)CCNC(=O)C1CCN(c2nc3ccc(CC)cc3s2)CC1	i	x	i	10%
O=C(c1cc2c(=O)n3ccccc3nc2s1)N1CCN(c2cccc(Cl)c2)CC1	i	11%	u	u
CN(Cc1ccc2c(c1)OCCO2)C(=O)CSc1ncnc2sccc12	i	0%	x	u
SMILES	Abeta rescue	aSyn yeast inh	FUS suppressor	TDP-43 yeast inh
N/C(=N\OC(=O)CCC1CCCCC1)c1ccc([N+](=O)[O-])cc1	i	-6%	x	20µM*
CC(=O)c1c(C)oc2c1C(=O)c1ccccc1C2=O	i	-4%	x	5µM*
O=C(NCc1ccc2c(c1)OCO2)c1cc([N+](=O)[O-])ccc1N1CCCCC1	i	9%	x	20µM*
O=C(Nc1cccc([N+](=O)[O-])c1)c1cccc(C(=O)Nc2cccc([N+](=O)[O-])c2)c1	i	0%	i	14%
C[C@H](CO)N1C[C@H](C)[C@H](CN(C)S(=O)(=O)c2cccs2)Oc2ccc(NC(=O)Nc3ccc4c(c3)OCO4)cc2CC1=O	i	-1%	25µM*	23%
CCCCNC(=O)c1nn(C)c2c1CSc1ccccc1-2	i	x	i	35µM*
